Assay results: PubChem BioAssay (NCATS)
Unmarked numbers belong to inactive results. Records with an inconclusive call do not appear. Where a call stands in place of a potency, no number is given. The source made the active and inactive calls. Unless noted, calls follow the shape of the dose curve; as a rule, active = well fitted curve in the direction sought with a large enough effect; inconclusive = small, poorly fitted or top-dose-only effect, or another doubt; inactive = no such curve, though single readings can be large; an effect the other way counts as inactive or inconclusive.

Key:
[1] = molecular target: Lysosomal acid glucosylceramidase (Homo sapiens) (UniProt P04062); assay: Glucocerebrosidase-p2 (AID 348; in the data active = potency below about 10 µM; also: potency is read from the fitted curve at half-maximal effect); conditions: purified GBA, blue fluorogenic substrate, 40 min
Sequence of Lysosomal acid glucosylceramidase (Homo sapiens) (P04062 whole entry, looked up): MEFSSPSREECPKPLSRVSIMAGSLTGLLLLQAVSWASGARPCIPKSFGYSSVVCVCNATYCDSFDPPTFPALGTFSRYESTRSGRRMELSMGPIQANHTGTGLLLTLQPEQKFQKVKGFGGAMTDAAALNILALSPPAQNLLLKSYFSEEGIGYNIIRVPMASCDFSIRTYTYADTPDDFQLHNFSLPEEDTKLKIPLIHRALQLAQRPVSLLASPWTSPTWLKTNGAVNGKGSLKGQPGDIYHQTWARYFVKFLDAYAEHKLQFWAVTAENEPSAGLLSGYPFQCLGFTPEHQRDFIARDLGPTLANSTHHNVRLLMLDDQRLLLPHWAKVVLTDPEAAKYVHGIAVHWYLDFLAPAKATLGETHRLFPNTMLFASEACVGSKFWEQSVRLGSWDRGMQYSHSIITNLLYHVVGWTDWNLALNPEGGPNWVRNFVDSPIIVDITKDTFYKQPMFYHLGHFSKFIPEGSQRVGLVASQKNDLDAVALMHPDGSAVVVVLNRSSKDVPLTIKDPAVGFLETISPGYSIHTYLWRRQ
Summary of the method: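 Compounds titrated from 0.6 nM upwards against 0.2 nM enzyme in pH 5.9 citric acid/KH2PO4, taurocholate, tween-20; blue fluorogenic substrate 80 uM, 40 min room temperature, stopped and read Ex 365/Em 440 for AC50.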

[2] = molecular target: Cytochrome P450 1A2 (Homo sapiens) (UniProt P05177); assay: p450-cyp1a2 (AID 410; calls by dose curve; also: potency is read from the fitted curve at half-maximal effect); conditions: recombinant CYP1A2, luciferin-ME demethylation, luminescence; series mostly up to 57 µM
Sequence of Cytochrome P450 1A2 (Homo sapiens) (P05177 whole entry, looked up): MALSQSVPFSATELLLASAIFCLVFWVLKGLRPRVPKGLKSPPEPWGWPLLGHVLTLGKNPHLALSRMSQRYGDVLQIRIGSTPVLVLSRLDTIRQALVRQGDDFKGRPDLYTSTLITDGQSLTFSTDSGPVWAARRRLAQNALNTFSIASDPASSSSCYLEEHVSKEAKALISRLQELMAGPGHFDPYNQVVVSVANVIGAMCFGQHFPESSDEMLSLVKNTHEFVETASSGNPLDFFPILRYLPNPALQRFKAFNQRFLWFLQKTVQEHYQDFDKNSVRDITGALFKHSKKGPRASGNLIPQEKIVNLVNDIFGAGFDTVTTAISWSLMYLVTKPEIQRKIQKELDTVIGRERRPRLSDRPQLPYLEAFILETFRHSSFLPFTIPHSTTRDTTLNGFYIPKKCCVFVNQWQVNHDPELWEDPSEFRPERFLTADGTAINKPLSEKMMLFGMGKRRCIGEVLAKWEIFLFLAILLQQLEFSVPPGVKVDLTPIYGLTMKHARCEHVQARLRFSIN
Summary of the method: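 20nM CYP1A2 with 100uM Luciferin-ME (at Km) in 100mM KPO4; compound preincubated 10 min, NADPH regeneration added, 60 min at room temperature. Luciferin quantified by luminescence after detection reagent; normalized to 57 uM furafylline.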

[3] = molecular target: Glucocorticoid receptor (Homo sapiens) (UniProt P04150); assay: GR-GFP Redistribution (AID 450;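 active = compounds whose dose series gives a full or clear partial fitted curve of increased nuclear translocation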; also: potency is read from the fitted curve at half-maximal effect); conditions: U2OS GR-GFP nuclear translocation, laser cytometry, 2 h
Sequence of Glucocorticoid receptor (Homo sapiens) (P04150 whole entry, looked up, the tested form may be a part): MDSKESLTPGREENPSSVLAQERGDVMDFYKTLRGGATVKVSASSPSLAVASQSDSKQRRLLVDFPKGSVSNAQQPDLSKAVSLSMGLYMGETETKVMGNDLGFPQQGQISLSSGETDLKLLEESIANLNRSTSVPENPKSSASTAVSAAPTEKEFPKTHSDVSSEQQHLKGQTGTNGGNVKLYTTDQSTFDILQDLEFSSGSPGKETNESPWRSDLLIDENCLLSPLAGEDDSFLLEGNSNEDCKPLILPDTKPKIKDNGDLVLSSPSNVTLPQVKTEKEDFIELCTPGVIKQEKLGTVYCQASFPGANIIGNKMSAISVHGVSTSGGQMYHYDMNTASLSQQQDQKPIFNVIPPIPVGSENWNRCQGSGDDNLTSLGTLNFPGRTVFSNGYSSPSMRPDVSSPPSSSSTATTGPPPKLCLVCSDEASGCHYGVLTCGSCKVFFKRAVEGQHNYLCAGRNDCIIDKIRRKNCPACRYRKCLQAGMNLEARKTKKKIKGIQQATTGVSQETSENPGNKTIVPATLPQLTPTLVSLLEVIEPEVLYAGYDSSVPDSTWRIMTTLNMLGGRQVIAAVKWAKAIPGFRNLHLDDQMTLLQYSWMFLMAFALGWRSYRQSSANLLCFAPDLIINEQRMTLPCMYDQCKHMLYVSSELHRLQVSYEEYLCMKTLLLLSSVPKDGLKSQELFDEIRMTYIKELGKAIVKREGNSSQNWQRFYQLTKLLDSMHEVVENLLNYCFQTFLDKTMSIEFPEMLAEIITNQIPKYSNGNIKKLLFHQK

[4] = molecular target: Glucocorticoid receptor (Homo sapiens) (UniProt P04150); assay: GR-EFC Redistribution (AID 451; calls by dose curve; also: potency is read from the fitted curve at half-maximal effect); conditions: CHO-K1 GR-EFC translocation, beta-gal luminescence, 2 h
Summary of the method: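 Translocation of GR-ED fusion to nuclear EA restores b-gal, read by luminescence after 1 h room-temperature detection. Engineered CHO-K1 biosensor cells, 1,000/well, exposed 2 h at 37 C to titrations up to 46 uM final.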

[5] = molecular target: Mitogen-activated protein kinase 10 (Mus musculus) (UniProt Q61831); assay: JNK3 AlphaScreen Assay (AID 530; active = well fitted curve in either direction with a large enough effect, not every such curve was filed as active;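 also: kinase came from lysate of stimulated human HepG2 cells; signal reports phosphorylation of biotinylated GST-cJun 1-79 at Ser73 with 10 µM ATP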); conditions: JNK3 lysate, c-Jun phosphorylation; series mostly up to 57.1 µM
Summary of the method: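 Compound titrations were preincubated 15 minutes at room temperature with substrate, antibody and pre-activated JNK3-containing HepG2 lysate. Reactions were started with 10 uM ATP and stopped with EDTA-containing bead buffer for AlphaScreen detection.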

[6] = molecular target: 3',5'-cyclic-AMP phosphodiesterase 4B (Homo sapiens) (UniProt Q07343); assay: qHTS Assay for Inhibitors of PDE-IV (AID 607; active = well fitted activation curve with a large enough effect in the main read-out, with a control signal flat, not every such curve was filed as active); conditions: HEK293 ACTOne CNG channel cells, membrane potential fluorescence; series mostly up to 22.9 µM
Sequence of 3',5'-cyclic-AMP phosphodiesterase 4B (Homo sapiens) (Q07343 whole entry, looked up): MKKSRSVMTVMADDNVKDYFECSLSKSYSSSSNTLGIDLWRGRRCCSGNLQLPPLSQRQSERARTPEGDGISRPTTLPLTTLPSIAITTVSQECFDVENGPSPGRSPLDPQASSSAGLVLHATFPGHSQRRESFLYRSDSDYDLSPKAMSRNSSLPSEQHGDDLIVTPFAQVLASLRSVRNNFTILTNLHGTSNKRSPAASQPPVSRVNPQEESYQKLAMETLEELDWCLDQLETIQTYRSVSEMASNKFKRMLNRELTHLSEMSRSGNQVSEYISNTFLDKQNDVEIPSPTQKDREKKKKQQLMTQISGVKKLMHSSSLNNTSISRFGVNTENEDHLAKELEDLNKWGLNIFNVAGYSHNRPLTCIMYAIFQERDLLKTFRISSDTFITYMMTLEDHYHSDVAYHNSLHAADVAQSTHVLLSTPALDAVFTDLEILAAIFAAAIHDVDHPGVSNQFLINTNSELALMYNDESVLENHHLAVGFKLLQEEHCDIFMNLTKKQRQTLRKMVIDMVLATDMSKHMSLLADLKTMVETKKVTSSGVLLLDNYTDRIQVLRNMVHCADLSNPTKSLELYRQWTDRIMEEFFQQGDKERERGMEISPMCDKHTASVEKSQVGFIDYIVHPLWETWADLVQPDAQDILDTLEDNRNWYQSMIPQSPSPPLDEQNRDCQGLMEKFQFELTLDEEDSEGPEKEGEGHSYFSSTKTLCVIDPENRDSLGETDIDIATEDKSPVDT
Summary of the method: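 ACTOne HEK293 cells carry a modified cAMP-gated CNG channel and express endogenous PDE4; plated 1000 cells/well, compounds up to 22.9 uM final. Membrane-potential dye fluorescence (ex 535/em 590) was read; parental cells received 10 uM forskolin + 100 uM RO 20-1724.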

[7] = molecular target: Cytochrome P450 3A4 (Homo sapiens) (UniProt P08684); assay: qHTS Assay for Activators of Cytochrome P450 3A4 (AID 885); conditions: recombinant CYP3A4, Luciferin-PPXE luminescence, 60 min; series mostly up to 57.1 µM; also: nearly all actives have a fitted effect of over 65% in size
Sequence of Cytochrome P450 3A4 (Homo sapiens) (P08684 whole entry, looked up): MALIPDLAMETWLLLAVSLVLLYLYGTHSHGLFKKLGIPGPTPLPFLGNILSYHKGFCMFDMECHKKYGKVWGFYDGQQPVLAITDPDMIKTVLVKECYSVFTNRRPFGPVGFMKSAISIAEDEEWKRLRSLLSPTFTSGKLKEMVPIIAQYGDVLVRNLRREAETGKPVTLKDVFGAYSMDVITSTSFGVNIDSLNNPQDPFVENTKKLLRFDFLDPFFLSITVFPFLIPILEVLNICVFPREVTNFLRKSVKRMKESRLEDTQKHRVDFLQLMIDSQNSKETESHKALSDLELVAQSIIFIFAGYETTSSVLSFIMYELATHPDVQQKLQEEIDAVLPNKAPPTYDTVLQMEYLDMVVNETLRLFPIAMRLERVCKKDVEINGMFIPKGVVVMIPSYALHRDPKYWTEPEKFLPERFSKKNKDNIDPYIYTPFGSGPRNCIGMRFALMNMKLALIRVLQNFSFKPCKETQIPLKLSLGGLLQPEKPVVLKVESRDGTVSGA
Summary of the method: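 20nM CYP3A4 + 25uM Luciferin-PPXE (=KM), 200mM KPO4; cpd 10 min RT; NADPH regen, 60 min RT; stop w/ detection buffer, 20 min; luminescence. Normalized to 57 uM ketoconazole.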

[8] = molecular target: Dual specificity protein kinase CLK4 (Homo sapiens) (UniProt Q9HAZ1); assay: qHTS Assay for Inhibitors of CDC-like Kinase 4 (Kinase-Glo Assay) (AID 1770); conditions: recombinant Clk4, Kinase-Glo ATP depletion luminescence; series mostly up to 66.7 µM; also: nearly all actives have a fitted effect of over 65% in size; also: potency is read from the fitted curve at half-maximal effect
Summary of the method: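 Substrate mix (RS peptide 100 uM, ATP 1 uM) dispensed, compound pinned in, then Clk4 added to 25 nM final. Incubated 4.5 h at RT; Kinase-Glo reagent added, luminescence read after 5 min.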

[9] = molecular target: Dual specificity protein kinase CLK4 (Homo sapiens) (UniProt Q9HAZ1); assay: qHTS Assay for Inhibitors of CDC-like Kinase 4 (ADP-Glo Assay) (AID 1771); conditions: recombinant CLK4, ADP-Glo luminescence; series mostly up to 80 µM; also: nearly all actives have a fitted effect of over 70% in size; also: potency is read from the fitted curve at half-maximal effect
Summary of the method: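 25 nM Clk4 with 100 uM RS repeat peptide and 1 uM ATP (final) in buffer with 2 mM MgCl2, 0.5 mM EGTA, 2.5 mM DTT, 0.01% Triton X-100; 1 h at room temperature; ADP-Glo luminescence for ADP formed.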

[10] = molecular target: Dual specificity protein kinase CLK4 (Homo sapiens) (UniProt Q9HAZ1); assay: qHTS Assay for Inhibitors of CDC-like Kinase 4 (ADP-FP Assay) (AID 1795); conditions: Transcreener ADP fluorescence polarization; series mostly up to 50 µM;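 also: recombinant human CLK4 phosphorylating RS repeat peptide at 1 µM ATP; nearly all actives have a fitted effect of over 60% in size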
Summary of the method: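 Clk4 6.25 nM; RS peptide 100 uM; ATP 1 uM; 25 mM Tris pH 7.5, 10 mM MgCl2; 1 h reaction. ADP detected via antibody/orange tracer FP displacement; TG003 positive control.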

[11] = Primary qHTS for small molecule stabilizers of the endoplasmic reticulum resident proteome: Secreted ER Calcium Modulated Protein (SERCaMP) assay (AID 1508630); conditions: SH-SY5Y GLuc-SERCaMP (Gaussia luciferase released on ER calcium loss) secretion, thapsigargin, luminescence; series mostly up to 38.4 µM
Summary of the method: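 GLuc-SERCaMP-expressing SH-SY5Y cells, pretreated 16 h with compound, are challenged with thapsigargin to empty ER calcium stores; after 4 h, coelenterazine is added directly to the medium and luminescence is imaged.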

[12] = molecular target: Rap guanine nucleotide exchange factor 3 (Homo sapiens) (UniProt O95398); assay: Confirmatory qHTS for agonist of cAMP-regulated guanine nucleotide exchange factor 3 (EPAC1) (AID 1645881); conditions: EPAC1 Rap1B BODIPY-GDP exchange fluorescence; series mostly up to 154 µM;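 also: EPAC1 catalysed release of BODIPY-GDP from Rap1B seen as fluorescence loss; nearly all actives have a fitted effect of over 75% in size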
Sequence of Rap guanine nucleotide exchange factor 3 (Homo sapiens) (O95398 whole entry, looked up): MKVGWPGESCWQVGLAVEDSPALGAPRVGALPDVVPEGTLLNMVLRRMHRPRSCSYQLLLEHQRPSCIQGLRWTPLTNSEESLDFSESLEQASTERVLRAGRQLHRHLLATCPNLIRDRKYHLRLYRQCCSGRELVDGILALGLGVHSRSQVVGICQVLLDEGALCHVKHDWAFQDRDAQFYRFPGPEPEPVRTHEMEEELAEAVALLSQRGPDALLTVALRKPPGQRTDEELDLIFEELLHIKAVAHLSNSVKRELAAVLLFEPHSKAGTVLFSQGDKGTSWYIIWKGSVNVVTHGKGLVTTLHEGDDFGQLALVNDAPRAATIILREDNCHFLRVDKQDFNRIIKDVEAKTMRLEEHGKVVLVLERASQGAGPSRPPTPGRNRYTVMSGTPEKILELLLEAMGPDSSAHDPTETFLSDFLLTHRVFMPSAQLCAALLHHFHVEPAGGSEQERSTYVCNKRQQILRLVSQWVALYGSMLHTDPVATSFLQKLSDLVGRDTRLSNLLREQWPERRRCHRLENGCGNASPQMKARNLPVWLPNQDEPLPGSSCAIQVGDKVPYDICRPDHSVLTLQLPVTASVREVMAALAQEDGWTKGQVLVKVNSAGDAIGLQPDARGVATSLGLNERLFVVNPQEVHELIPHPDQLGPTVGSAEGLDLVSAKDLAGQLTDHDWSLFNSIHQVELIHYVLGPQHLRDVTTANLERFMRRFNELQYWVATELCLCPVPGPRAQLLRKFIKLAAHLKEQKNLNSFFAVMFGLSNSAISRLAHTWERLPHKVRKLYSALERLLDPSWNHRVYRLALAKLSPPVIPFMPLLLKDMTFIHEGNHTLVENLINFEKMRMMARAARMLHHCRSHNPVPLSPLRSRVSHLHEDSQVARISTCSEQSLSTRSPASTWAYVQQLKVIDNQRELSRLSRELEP

[13] = molecular target: Rap guanine nucleotide exchange factor 4 (Homo sapiens) (UniProt Q8WZA2); assay: Confirmatory qHTS for agonist of cAMP-regulated guanine nucleotide exchange factor 4 (EPAC2) (AID 1645884); conditions: EPAC2 GEF activity, Rap1B-BODIPY-GDP fluorescence; series mostly up to 154 µM;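 also: nucleotide exchange releases bodipy-GDP from Rap1 and this lowers its fluorescence; nearly all actives have a fitted effect of over 65% in size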
Sequence of Rap guanine nucleotide exchange factor 4 (Homo sapiens) (Q8WZA2 whole entry, looked up): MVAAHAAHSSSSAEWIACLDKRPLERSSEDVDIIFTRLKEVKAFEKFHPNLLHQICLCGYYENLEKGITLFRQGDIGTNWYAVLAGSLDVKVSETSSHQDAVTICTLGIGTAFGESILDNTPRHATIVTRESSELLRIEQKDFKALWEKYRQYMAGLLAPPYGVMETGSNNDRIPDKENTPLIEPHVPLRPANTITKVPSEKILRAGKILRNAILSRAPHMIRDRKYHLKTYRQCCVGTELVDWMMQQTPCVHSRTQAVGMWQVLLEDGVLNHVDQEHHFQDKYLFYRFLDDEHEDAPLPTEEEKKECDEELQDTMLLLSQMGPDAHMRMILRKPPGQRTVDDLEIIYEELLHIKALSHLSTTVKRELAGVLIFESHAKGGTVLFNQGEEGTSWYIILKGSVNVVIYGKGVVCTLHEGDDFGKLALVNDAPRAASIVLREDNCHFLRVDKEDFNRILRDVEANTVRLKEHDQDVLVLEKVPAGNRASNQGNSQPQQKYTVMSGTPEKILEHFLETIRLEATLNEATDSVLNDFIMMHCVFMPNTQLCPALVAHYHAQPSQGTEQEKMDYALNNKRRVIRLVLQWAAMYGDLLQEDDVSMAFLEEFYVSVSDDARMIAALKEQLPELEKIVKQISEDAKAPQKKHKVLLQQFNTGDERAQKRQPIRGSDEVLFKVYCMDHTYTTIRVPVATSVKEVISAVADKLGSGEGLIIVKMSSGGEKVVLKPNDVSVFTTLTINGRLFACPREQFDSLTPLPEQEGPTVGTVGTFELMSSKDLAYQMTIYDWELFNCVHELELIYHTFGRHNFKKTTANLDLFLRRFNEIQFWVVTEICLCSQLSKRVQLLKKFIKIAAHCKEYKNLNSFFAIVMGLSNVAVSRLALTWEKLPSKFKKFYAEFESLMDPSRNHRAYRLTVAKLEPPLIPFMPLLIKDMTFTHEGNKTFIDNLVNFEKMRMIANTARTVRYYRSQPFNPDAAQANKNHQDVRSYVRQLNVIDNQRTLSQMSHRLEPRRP

[14] = molecular target: Rap guanine nucleotide exchange factor 4 (Homo sapiens) (UniProt Q8WZA2); assay: Confirmatory qHTS for antagonist of cAMP-regulated guanine nucleotide exchange factor 4 (EPAC2) (AID 1645885); conditions: EPAC2 Rap1B-BODIPY-GDP exchange fluorescence, biochemical; series mostly up to 114 µM; also: nearly all actives have a fitted effect of over 25% in size; also: potency is read from the fitted curve at half-maximal effect
[15] = molecular target: Rap guanine nucleotide exchange factor 3 (Homo sapiens) (UniProt O95398); assay: Confirmatory qHTS for antagonist of cAMP-regulated guanine nucleotide exchange factor 3 (EPAC1) (AID 1645880); conditions: EPAC1 Rap1B-BODIPY-GDP exchange, fluorescence; series mostly up to 115 µM; also: nearly all actives have a fitted effect of over 55% in size; also: potency is read from the fitted curve at half-maximal effect
Summary of the method: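 Nucleotide exchange uses 100 nM EPAC1, 250 nM RAP1B-BODIPY-GDP and 50 uM GDP, with compounds in a concentration-titration series. After 5 min at room temperature, fluorescence (480 nm ex/540 nm em) is read every 5 min for 30 min. Data are normalized to control ATA and DMSO.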

[16] = AP1 Signaling Pathway (AID 357; active = well fitted curve in either direction with a large enough effect, not every such curve was filed as active;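 also: ME-180 reporter cells stimulated with EGF at its EC50 level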); conditions: ME-180 AP-1-bla reporter, EGF-induced, beta-lactamase ratio, 5 h; at 7.69 µM (top of the series) unless noted
Summary of the method: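 In this screen, ME-180 cells in Opti-MEM with 0.5% dialyzed FBS received EC50 EGF and compound titrations for 5 h. AP-1 reporter beta-lactamase was detected via CCF4 ratio, giving AC50 for positive and negative modulators.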

[17] = NFAT Signaling Pathway (AID 444; active = well fitted curve in either direction with a large enough effect, not every such curve was filed as active;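 also: carbachol stimulus at about its EC50 of 1 µM final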); conditions: Jurkat NFAT-bla M1, carbachol, beta-lactamase ratio, 5 h; at 7.69 µM (top of the series) unless noted
Summary of the method: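 Read-out: CCF4 FRET ratio (460 nm/530 nm) after 1 h RT dye loading, used for %activity and AC50 from titration series. Cells: Jurkat NFAT-β-lactamase/M1 line, treated with compound plus 1 uM carbachol for 5 h, 37 °C.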

[18] = Stat Signaling Pathway (AID 446; active = well fitted curve in either direction with a large enough effect, not every such curve was filed as active;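 also: ME-180 cervical cancer cells given 40 pM IL-6 alongside compound; SIE-controlled beta-lactamase reporter measured as 460/530 nm FRET emission ratio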); conditions: ME-180 SIE beta-lactamase reporter, IL-6 stimulated, 5 h; at 7.69 µM (top of the series) unless noted
Summary of the method: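 ME-180 SIE-bla cells; overnight plating; cpd + IL-6 40 pM, 5 h, 37 C; LiveBLAzer 2.5 h RT; 460/530 nm emission ratio. Normalized to 300 pM IL-6 and 125 nM JAK inhibitor controls.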

[19] = molecular target: Ubiquitin carboxyl-terminal hydrolase 1 (Homo sapiens) (UniProt O94782); assay: Inhibitors of USP1/UAF1: Pilot qHTS (AID 504865); conditions: purified USP1/UAF1, Ub-rhodamine cleavage fluorescence; series mostly up to 54.9 µM;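 also: rhodamine fluorescence freed from ubiquitin-rhodamine substrate followed over time; top concentration of the series differs between compounds; nearly all actives have a fitted effect of over 35% in size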
Summary of the method: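 In 50mM HEPES pH 7.8 containing 0.5mM EDTA, 1mM TCEP, 0.1 mg/ml BSA and 0.01% Tween-20, 1nM USP1/UAF1 is exposed to compound for 15 min, then Ub-Rho (150nM final) is added and fluorescence is read over time.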

Row | SMILES | Potency [1] | Potency [2] | Potency [3] | Potency [4] | Potency [5] | Potency [6] | Potency [7] | Potency [8] | Potency [9] | Potency [10] | outcome [11] | Potency [12] | Potency [13] | Potency [14] | Potency [15] | activity change, negative = inhibition [16] | activity change, negative = inhibition [17] | activity, negative = inhibition [18] | Potency [19]
1 | COc1ccc(-c2nc3cnc(Nc4cccc(OC)c4)nc3n(Cc3cccs3)c2=O)cc1 | > 11.4 µM | inactive | > 9.22 µM | > 46 µM | inactive | inactive | inactive | inactive | inactive | inactive | inactive | inactive | inactive | 44.1 µM (active) | – | – | – | – | –
2 | COc1cc(/C=C\c2ccc(OC)cc2OC)cc(OC)c1 | – | 0.794 µM (active) | > 46 µM | > 46 µM | – | inactive | inactive | – | – | – | inactive | inactive | inactive | – | inactive | – | – | – | –
3 | COc1ccccc1-c1ccc2ncnc(N(C)Cc3ccco3)c2c1 | > 11.4 µM | – | > 46 µM | – | inactive | – | – | 8.91 µM (active) | 14.1 µM (active) | – | inactive | inactive | inactive | 39.3 µM (active) | – | 10.4% | -26.4% | -6.49% | inactive
4 | O=c1c(-c2cccs2)nc2cnc(Nc3ccccc3)nc2n1C[C@H]1CCCO1 | – | 2.51 µM (active) | > 9.22 µM | > 46 µM | inactive | – | inactive | – | – | – | inactive | inactive | – | inactive | inactive | -12.9% | -16.9% | 22.1% | inactive
5 | Cn1cccc1C(=O)N1CCC2(CC1)CN(c1cccc(-c3ccccc3)c1)C2 | > 11.4 µM | 25.1 µM (active) | – | > 46 µM | – | inactive | – | – | – | – | inactive | inactive | inactive | – | inactive | -14% | -2.77% | -13.7% | –
6 | COc1cccc(-c2cc(NCc3ccc(OC)cc3OC)ncn2)c1 | > 11.4 µM | 2 µM (active) | > 46 µM | > 46 µM | inactive | inactive | inactive | 31.6 µM (active) | – | inactive | inactive | inactive | – | – | inactive | – | -8.15% | -9.18% | inactive
7 | N#C/C(=C\c1ccc(O)c(O)c1)C(=O)OCCc1cccs1 | – | – | > 46 µM | > 46 µM | – | inactive | inactive | – | – | – | inactive | inactive | inactive | – | 12.5 µM (active) | – | – | – | –
8 | COc1cccc(-c2nc(NCc3ccc(OC)cc3OC)c3ccccc3n2)c1 | – | – | > 46 µM | > 46 µM | inactive | – | – | inactive | inactive | – | inactive | inactive | inactive | – | – | -5.61% | -23.1% | -8.78% | –
